Test [1] in a line: anti-His antibody binders, primary screen, artefact control for SMM control protein annotation, biochemical, small-molecule microarray, 635 nm fluorescence (AID 1128).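 Note: score merges feature fluorescence with signal-to-noise for each printed compound spot.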 The settings on record: anti-His Alexa647 antibody binding, higher = more signal.
Test [2] deals with Human papillomavirus type 1a E7 protein (residues 1-88). Description: HPV1a E7 small-molecule binders, primary screen, biochemical, small-molecule microarray, residues 1-88, 635 nm (AID 1129). The settings on record: small-molecule microarray binding, fluorescence 635 nm; higher = more signal.
The target of test [3] is Focal adhesion kinase 1 (Homo sapiens) (UniProt Q05397). The experiment in a line: small-molecule microarray binders of FAK, primary screen, biochemical, 635/667 nm fluorescence, BSA, DTT (AID 1130).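 Note: composite of spot emission at 667 nm and signal to noise over triplicate slides.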 The following applies: PTK2 binding, 635 nm fluorescence, higher = more signal.
Test [4] has as its system Fibrinogen (Alexa647-labelled). Description: fibrinogen binders on compound microarrays, profiling panel, artefact control for SMM control-protein annotation, biochemical, small-molecule microarray, 635/667 nm fluorescence (AID 1131).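 Note: z-score merges 667 nm fluorescence with per-spot signal-to-noise over triplicate slides.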 The following applies: fibrinogen-A647 binding fluorescence, higher = more signal.
The target in test [5] is Follistatin (Homo sapiens) (UniProt P19883). Description: follistatin binders on small-molecule microarrays, primary screen, biochemical, small-molecule microarray, 635/667 nm fluorescence (AID 1132). The settings on record: FST binding, 635 nm fluorescence, higher = more signal.
Test [6] addresses Fibroblast growth factor 2 (Homo sapiens) (UniProt P09038). The experiment in a line: FGF2 binders on small-molecule microarrays, primary screen, biochemical, small-molecule microarray, 635/667 nm fluorescence (AID 1133). The following applies: small-molecule microarray binding, FGF2, fluorescence 635/667; higher = more signal.
Test [7] is described as follows: mitochondrial membrane potential change in A549 cells, profiling panel, cell-based, JC-1 fluorescence, basal, 24 h, 100 nL (AID 1138).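 Note: A549 lung adenocarcinoma cells under basal conditions with no added stimulus; test concentration not given here.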 The settings on record: higher = more signal.
Test [8] relates to Lefty1. The experiment in a line: Lefty1 binders on small-molecule microarrays, primary screen, biochemical, small-molecule microarray, 635/667 nm fluorescence (AID 1139). The following applies: small-molecule microarray binding, fluorescence 635/667; higher = more signal.
For test [9], the system named is wheat germ agglutinin (Triticum aestivum), Alexa647-labelled. Description: wheat germ agglutinin binders on compound microarrays, profiling panel, artefact control for SMM control-protein annotation, biochemical, small-molecule microarray, 635/667 nm fluorescence (AID 1140).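 Note: score merges 667 nm feature emission with signal to noise over triplicate slides.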 The following applies: WGA-A647 binding, 635 nm fluorescence, higher = more signal.
Test [10] has as its target Luciferin 4-monooxygenase (Photinus pyralis) (UniProt P08659). Description: firefly luciferase enzyme inhibitors, primary screen, biochemical, luminescence, purified enzyme, 2006 set (AID 1141).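 Note: cell-free assay with purified firefly luciferase at 100 ng per well in PBS; test concentration not given here.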 The settings on record: SteadyGlo luminescence, 30 min, higher = more signal, called active from +8 up or from −8 down.
Test [11] has as its system Wnt5a (protein binding on small-molecule microarray). The experiment in a line: Wnt5a binders on small-molecule microarray, primary screen, biophysical, 635/667 nm fluorescence (AID 1142).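 Note: fluorescence read at 667 nm with signal to noise per printed feature.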 The following applies: 635 nm fluorescence, higher = more signal.
Test [12] in a line: cell viability in Huh7 cells, primary screen, cytotoxicity control for HCV replication inhibitor project, CellTiter-Glo luminescence, basal, 48 h (AID 1143).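 Note: Huh7 hepatoma cells carrying a hepatitis C replication reporter with no stimulus; test concentration not given here.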 The following applies: Huh7 HCV replicon, higher = more signal, called active from +8 up or from −8 down.
Test [13] can be described thus: P. aeruginosa biofilm formation inhibitors, primary screen, PAO1 strain, BacTiter-Glo luminescence, LB-PBS (AID 1144). The settings on record: 12 h, higher = more signal.
Test [14] is described as follows: CREB reporter modulators without forskolin, primary screen, cell-based, PC12, CRE-LacZ reporter, unstimulated (AID 1145). The following applies: no forskolin, luminescence, 4.5 h, higher = more signal, called active from +8 up or from −8 down.
Test [15] in a line: CREB reporter modulators under forskolin, primary screen, cell-based, PC12, CRE-LacZ reporter, forskolin-stimulated (AID 1146).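 Note: PC12 cells with 6xCRE LacZ reporter stimulated by forskolin 10 µM; beta-galactosidase reporter signal reflecting CREB driven transcription.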 The settings on record: luminescence, 4.5 h, higher = more signal, called active from +8 up or from −8 down.
Test [16] concerns the target Streptavidin (Streptomyces avidinii) (UniProt P22629). Description: streptavidin binders on small-molecule microarray, primary screen, artefact control for SMM compound annotation, biophysical, 635/667 nm fluorescence (AID 1147).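 Note: signal reflects streptavidin binding to arrayed compounds as a control protein.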 The settings on record: streptavidin binding, higher = more signal.
Test [17] can be described thus: small-molecule binders of probe aInhba, primary screen, biochemical, small-molecule microarray, 635/667 nm fluorescence (AID 1148).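 Note: score merges 667nm spot fluorescence with signal-to-noise for antibody binding to printed compounds.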 The following applies: higher = more signal.
Test [18] has as its target Torsin-1A (Homo sapiens) (UniProt O14656). Description: torsin A binders from cell lysate, primary screen, small-molecule microarray, wild-type, 635/667 nm (AID 1149). The settings on record: COS7 hTOR1A-WT lysate, 635 nm fluorescence, higher = more signal.
The target is the same in test [19]. The experiment in a line: small-molecule binders of mutant TOR1A in lysate, primary screen, cell lysate, small-molecule microarray, COS7 lysate, 635/667 nm fluorescence (AID 1150).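 Note: score pools 667 nm emission and signal to noise measuring lysate protein binding.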 The following applies: COS7 hTOR1A mutant lysate, 635 nm fluorescence, higher = more signal.
Test [20] deals with Sonic hedgehog protein (Shh). The experiment in a line: small-molecule binders of Shh protein, primary screen, biochemical, small-molecule microarray, 635/667 nm fluorescence (AID 1151).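 Note: Shh protein binding to compounds spotted on small-molecule microarray slides; score combines spot fluorescence intensity with signal-to-noise across triplicate slides.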 The following applies: small-molecule microarray binding, 635 nm fluorescence; higher = more signal.

This is an account of results in PubChem BioAssay.

Activity calls are given as the source filed them. Unless noted, the rule behind the calls is not given here.

Sequence of Streptavidin (Streptomyces avidinii) (P22629 whole entry, looked up): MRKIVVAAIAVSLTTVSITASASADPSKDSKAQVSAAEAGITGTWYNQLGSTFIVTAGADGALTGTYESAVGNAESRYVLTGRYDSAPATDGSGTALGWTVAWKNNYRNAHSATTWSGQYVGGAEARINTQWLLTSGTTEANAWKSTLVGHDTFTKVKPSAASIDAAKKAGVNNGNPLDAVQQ
Sequence of Focal adhesion kinase 1 (Homo sapiens) (Q05397 whole entry, looked up): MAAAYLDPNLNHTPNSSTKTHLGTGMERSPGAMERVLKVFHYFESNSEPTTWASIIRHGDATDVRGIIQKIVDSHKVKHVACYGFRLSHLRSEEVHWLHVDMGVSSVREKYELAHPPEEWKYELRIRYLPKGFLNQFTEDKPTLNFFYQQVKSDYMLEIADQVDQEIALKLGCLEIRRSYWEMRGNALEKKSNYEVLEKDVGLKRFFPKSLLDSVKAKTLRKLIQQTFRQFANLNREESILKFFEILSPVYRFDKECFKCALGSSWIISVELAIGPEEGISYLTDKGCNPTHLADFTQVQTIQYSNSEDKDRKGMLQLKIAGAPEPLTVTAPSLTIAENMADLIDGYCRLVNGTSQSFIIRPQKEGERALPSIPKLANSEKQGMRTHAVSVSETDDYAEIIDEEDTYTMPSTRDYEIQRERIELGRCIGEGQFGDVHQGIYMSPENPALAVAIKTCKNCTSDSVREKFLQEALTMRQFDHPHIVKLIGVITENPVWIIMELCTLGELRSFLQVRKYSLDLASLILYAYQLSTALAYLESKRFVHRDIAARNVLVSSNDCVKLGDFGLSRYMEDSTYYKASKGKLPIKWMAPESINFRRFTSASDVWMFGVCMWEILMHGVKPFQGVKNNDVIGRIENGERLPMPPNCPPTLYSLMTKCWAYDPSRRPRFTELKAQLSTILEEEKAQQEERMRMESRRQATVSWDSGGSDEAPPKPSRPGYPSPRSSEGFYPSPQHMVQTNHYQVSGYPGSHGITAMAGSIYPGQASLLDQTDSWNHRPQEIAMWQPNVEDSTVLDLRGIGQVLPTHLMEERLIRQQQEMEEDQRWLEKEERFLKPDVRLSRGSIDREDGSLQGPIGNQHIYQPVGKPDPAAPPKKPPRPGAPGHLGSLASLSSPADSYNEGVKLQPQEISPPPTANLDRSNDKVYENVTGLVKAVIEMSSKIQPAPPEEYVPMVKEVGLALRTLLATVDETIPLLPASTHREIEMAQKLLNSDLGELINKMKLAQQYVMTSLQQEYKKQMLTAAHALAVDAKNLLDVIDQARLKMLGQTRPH
Sequence of Follistatin (Homo sapiens) (P19883 whole entry, looked up): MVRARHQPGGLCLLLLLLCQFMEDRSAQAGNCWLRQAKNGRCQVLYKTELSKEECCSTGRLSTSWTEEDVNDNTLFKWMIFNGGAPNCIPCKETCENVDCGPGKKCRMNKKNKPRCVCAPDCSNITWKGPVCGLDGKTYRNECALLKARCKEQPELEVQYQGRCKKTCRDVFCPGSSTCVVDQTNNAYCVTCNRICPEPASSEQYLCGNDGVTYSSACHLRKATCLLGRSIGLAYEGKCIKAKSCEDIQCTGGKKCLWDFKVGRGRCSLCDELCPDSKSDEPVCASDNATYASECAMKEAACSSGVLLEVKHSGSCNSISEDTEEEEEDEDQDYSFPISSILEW
Sequence of Fibroblast growth factor 2 (Homo sapiens) (P09038 whole entry, looked up): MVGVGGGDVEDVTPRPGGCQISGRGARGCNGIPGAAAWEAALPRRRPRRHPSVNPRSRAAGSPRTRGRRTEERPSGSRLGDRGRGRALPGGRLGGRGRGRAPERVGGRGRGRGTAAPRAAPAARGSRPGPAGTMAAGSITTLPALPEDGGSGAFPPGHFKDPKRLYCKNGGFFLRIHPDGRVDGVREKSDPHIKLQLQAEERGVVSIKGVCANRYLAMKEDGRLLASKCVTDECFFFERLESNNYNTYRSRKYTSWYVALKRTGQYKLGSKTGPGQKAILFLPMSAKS
Sequence of Torsin-1A (Homo sapiens) (O14656 whole entry, looked up): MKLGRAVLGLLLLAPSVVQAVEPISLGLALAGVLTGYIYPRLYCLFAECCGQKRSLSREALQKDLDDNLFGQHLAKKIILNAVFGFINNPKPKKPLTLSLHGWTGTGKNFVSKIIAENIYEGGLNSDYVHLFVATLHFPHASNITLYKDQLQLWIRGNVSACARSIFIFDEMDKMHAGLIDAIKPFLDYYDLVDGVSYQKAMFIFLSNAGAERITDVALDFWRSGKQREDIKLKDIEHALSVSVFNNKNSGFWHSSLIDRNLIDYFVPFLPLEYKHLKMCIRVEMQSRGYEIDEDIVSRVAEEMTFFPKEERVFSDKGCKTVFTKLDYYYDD
Sequence of Luciferin 4-monooxygenase (Photinus pyralis) (P08659 whole entry, looked up): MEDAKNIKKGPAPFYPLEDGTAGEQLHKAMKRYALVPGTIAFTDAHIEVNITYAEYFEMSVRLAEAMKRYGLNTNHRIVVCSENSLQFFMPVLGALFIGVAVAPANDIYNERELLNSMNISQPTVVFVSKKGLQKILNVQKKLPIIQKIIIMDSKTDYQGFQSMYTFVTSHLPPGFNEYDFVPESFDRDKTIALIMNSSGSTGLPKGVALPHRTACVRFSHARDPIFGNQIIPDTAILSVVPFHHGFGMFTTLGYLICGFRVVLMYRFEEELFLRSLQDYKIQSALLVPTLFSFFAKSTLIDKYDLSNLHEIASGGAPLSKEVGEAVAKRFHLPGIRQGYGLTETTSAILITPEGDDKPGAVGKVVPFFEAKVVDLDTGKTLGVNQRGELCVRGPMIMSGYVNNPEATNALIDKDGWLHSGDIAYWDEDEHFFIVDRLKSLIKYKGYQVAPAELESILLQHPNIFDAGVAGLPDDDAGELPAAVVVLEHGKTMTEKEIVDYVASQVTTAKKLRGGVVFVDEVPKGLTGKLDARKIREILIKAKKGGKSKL

Consider `[N-]=[N+]=NCc1ccccc1C[C@@]1(C(=O)O)N=C(c2ccc(OCCCO)cc2)O[C@@H]1c1ccccc1CN=[N+]=[N-]`, for which the composite z-score was 0.705 in test [1]; 1.17 in [2]; -0.0333 in test [3]; 0.989 in test [4]; 1.02 in [5]; 0.679 in test [6]. Besides, the composite z-score was 0.594 in [8]; 0.51 in test [9]; 0.561 in [11]; 0.465 in test [16]; 0.353 in test [17]; 1.28 in test [18]. Also, the composite z-score in test [19] is 0.171; in test [20] it was 0.447. For the same compound, the z-score in test [7] is -0.253; in test [10], -0.593 (inactive); in test [12], -1.96 (inactive); in test [13], -0.595 (inactive); in test [14], -0.996 (inactive); in test [15], -1.4 (inactive).
Consider `N[C@@H](Cc1ccccc1)Cn1cc(C2(O)CCCCC2)nn1`, for which the composite z-score in test [1] was 0.124; in test [2], 0.062; in test [3] it was 0.0655; in [4], 0.556; in [5] it was 0.0725; in test [6], -0.445. Besides, the composite z-score in test [8] is 0.333; in [9], 0.128; in test [11], -0.0937; in test [16] it was 0.984; in test [17], -0.0494; in test [18], 0.0636. Also, the composite z-score in test [19] is -0.0257; in [20], -0.219. Further, the z-score is 0.375 in [7]; -0.377 (inactive) in test [10]; 0.08 (inactive) in [12]; 0.683 (inactive) in test [13]; -0.244 (inactive) in test [14]; 0.766 (inactive) in test [15].
Regarding `COCCOC(=O)N1C(=O)[C@@]2(c3ccccc31)[C@H](C(N)=O)[C@H]1C(=O)O[C@H](c3ccccc3)[C@H](c3ccccc3)N1[C@@H]2c1ccc(OCCO)cc1`, the composite z-score is 0.918 in test [1]; 1.24 in [2]; 0.451 in test [3]; 0.927 in test [4]; 1.11 in test [5]; 0.807 in test [6]. In addition, the composite z-score amounted to 0.619 in test [8]; 0.982 in test [9]; 0.62 in [11]; 0.554 in [16]; 0.0155 in [17]; 1.13 in test [18]. Further, the results for the composite z-score in test [19] and in [20] were 1.14 and 1.9, respectively. Besides, the z-score in test [7] is 0.101; in test [10], 0.346 (inactive); in [12], -1.57 (inactive); in [13] it was -0.762 (inactive); in test [14], -1.28 (inactive); in test [15], -1.15 (inactive).
Regarding `CC(C)c1ccc(NN2C(C(O)C(C)C)C=CC3C(=O)N(c4ccccc4)C(=O)C32)cc1` (stereo not given), the composite z-score in test [1] is 1.66; in [2], 1.26; in test [3], 0.811; in test [4], 1.04; in [5], 0.754; in test [6] it was 0.013. For the same compound, the composite z-score was 0.172 in test [8]; 1.12 in test [9]; 0.705 in test [11]; 1.44 in test [16]; 0.722 in test [17]; -0.317 in test [18]. Besides, the composite z-score was 0.431 in test [19] and -0.316 in test [20]. Also, the z-score is -0.81 in test [7]; -1.73 (inactive) in [10]; -0.135 (inactive) in [12]; -0.202 (inactive) in test [13]; 0.0569 (inactive) in test [14]; -0.241 (inactive) in test [15].
As to `CCCC=C(CCC)[C@@H](NC(=O)c1ccco1)c1ccc(C(=O)OC)cc1`, the composite z-score is 1.24 in [1]; 1.26 in [2]; 0.601 in [3]; 0.984 in [4]; 0.649 in [5]; -0.181 in [6]. Besides, the composite z-score in test [8] is 0.119; in test [9], 1.31; in [11], 0.22; in test [16] it was 1.92; in test [17] it was 0.218; in [18], 0.0918. Further, the composite z-score was 0.918 in [19] and -0.276 in test [20]. Further, the z-score in [7] was -1.67; in [10] it was 2.66 (inactive); in [12], -3.84 (inactive); in test [13], 0.737 (inactive); in [14], 0.0143 (inactive); in [15] it was 0.514 (inactive).
